Data as given in the supplement of paper PMC6555819.

Legend:
Experiment in all cases: PBM binding z-score (relative to random genomic background probes); higher = stronger binding; sequences stand for … in GC…GCGATTGACAGCGTAGAATGAAGG
[1] = test system: FXR:RXRa (NR concentration 270 nM, RXRa partner concentration 90 nM)
Method in brief: (§1)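 Binding z-scores were set against random background probes. The data came from custom Agilent 4×180K protein-binding microarrays carrying double-stranded probes with 34-nt variable regions, incubated 1 h with ligand-free nuclear receptor dimers. Partner-specific antibodies detected binding, and scanned fluorescence was regression-normalized.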

[2] = test system: LXRa:RXRa (NR concentration 270 nM, RXRa partner concentration 90 nM)
Method in brief: as §1

[3] = test system: LXRa homodimer (NR concentration 270 nM)
Method in brief: as §1

[4] = test system: LXRb:RXRa (NR concentration 270 nM, RXRa partner concentration 90 nM)
Method in brief: as §1

[5] = test system: LXRb homodimer (NR concentration 270 nM)
Method in brief: as §1

[6] = test system: PPARa:RXRa (NR concentration 270 nM, RXRa partner concentration 90 nM)
Method in brief: as §1

[7] = test system: PPARg:RXRa (NR concentration 180 nM, RXRa partner concentration 90 nM)
Method in brief: as §1

[8] = test system: PPARg:RXRa 270nM:90nM, anti-RXR (NR concentration 270 nM, RXRa partner concentration 90 nM)
Method in brief: as §1

[9] = test system: PPARg:RXRa 30nM:10nM, anti-RXR (NR concentration 30 nM, RXRa partner concentration 10 nM)
Method in brief: as §1

[10] = test system: PPARg:RXRa 90nM:30nM, anti-RXR (NR concentration 90 nM, RXRa partner concentration 30 nM)
Method in brief: as §1

[11] = test system: PPARg:RXRa DBDmut IVT, anti-RXR (DBD mutation: RXRa K156A/R161A, NR concentration 270 nM, RXRa partner concentration 90 nM)
Method in brief: as §1

[12] = test system: PPARg:RXRa IVT, anti-PPARg (NR concentration 270 nM, RXRa partner concentration 90 nM)
Method in brief: as §1

[13] = test system: PPARg DBDmut:RXRa IVT, anti-PPARg (DBD mutation: PPARg1 K132A/R137A, NR concentration 270 nM, RXRa partner concentration 90 nM)
Method in brief: as §1

[14] = test system: PPARg DBDmut IVT, anti-PPARg (DBD mutation: PPARg1 K132A/R137A, NR concentration 270 nM)
Method in brief: as §1

[15] = test system: PPARg homodimer (NR concentration 180 nM)
Method in brief: as §1

[16] = test system: PXR:RXRa (NR concentration 270 nM, RXRa partner concentration 90 nM)
Method in brief: as §1

[17] = test system: PXR homodimer (NR concentration 270 nM)
Method in brief: as §1

[18] = test system: RARa:RXR (NR concentration 270 nM, RXRa partner concentration 90 nM)
Method in brief: as §1

[19] = test system: RARa homodimer (NR concentration 270 nM)
Method in brief: as §1

[20] = test system: RARb:RXRa (NR concentration 270 nM, RXRa partner concentration 90 nM)
Method in brief: as §1

| Sequence | PBM binding z-score [1] | PBM binding z-score [2] | PBM binding z-score [3] | PBM binding z-score [4] | PBM binding z-score [5] | PBM binding z-score [6] | PBM binding z-score [7] | PBM binding z-score [8] | PBM binding z-score [9] | PBM binding z-score [10] | PBM binding z-score [11] | PBM binding z-score [12] | PBM binding z-score [13] | PBM binding z-score [14] | PBM binding z-score [15] | PBM binding z-score [16] | PBM binding z-score [17] | PBM binding z-score [18] | PBM binding z-score [19] | PBM binding z-score [20] |
| --- | --- | --- | --- | --- | --- | --- | --- | --- | --- | --- | --- | --- | --- | --- | --- | --- | --- | --- | --- | --- |
| CTCGAAAGGTCCGTTGAGGTGAGTATACGGATAA | 0.973 | -0.377 | -0.421 | -0.34 | -0.666 | 0.249 | -0.102 | 0.101 | -0.184 | -0.198 | -0.499 | 0.457 | 0.113 | -0.18 | -0.594 | 0.156 | -0.14 | 0.322 | -0.439 | 1.12 |
| CGAACGAGGGCATGAATTGATAGCAAATGCCGAT | -0.0699 | -0.102 | -0.436 | -0.0113 | -0.655 | 0.924 | 0.992 | 0.623 | 0.00744 | 0.388 | 2.65 | 1.53 | 0.103 | -0.47 | 0.00872 | 0.118 | -0.261 | 0.259 | -0.227 | 1.72 |
| CCTAGCAGGCCAGGGTTACTCAAGCATTTCGCTT | -0.32 | 0.0268 | -0.897 | 0.041 | -1.32 | 0.412 | -0.105 | 0.539 | -0.759 | -0.212 | 0.153 | -0.137 | -1.74 | -1.06 | -0.6 | -0.139 | -0.48 | 0.193 | -0.665 | 0.303 |
| TCTATTAGTTGATTAGGACAACCGAAACAGCGGA | 0.957 | 0.808 | 0.615 | 0.807 | 1.17 | 0.875 | 0.378 | 2.18 | 4.26 | 3.32 | 2.5 | 0.979 | 0.853 | 1.57 | 1.65 | 0.749 | 0.881 | 0.862 | 2.34 | 0.68 |
| AGTCAAAGTTCATCTAGGTAACGTTAGATATGCT | 6.45 | 6.1 | 5.46 | 3.96 | 1.99 | 4.88 | 6.36 | 6.31 | 3.3 | 5.58 | 1.25 | 3.81 | 1.67 | 1.07 | 2.67 | 5.32 | 7.67 | 4.08 | 0.982 | 5 |
| ATCTCTAGGTAACCAAGTTCAGTGCATGCCGAAC | 0.755 | 1.14 | 0.876 | 0.833 | 0.777 | 1.38 | 0.901 | 0.936 | 0.401 | 0.474 | 3.99 | 3.29 | 0.293 | 0.732 | 0.815 | 2.2 | 2.24 | 1.03 | 0.856 | 1.37 |
| TCTAGTTGGTCAAAGGTCACATACTCGAAATGCG | 5.54 | 5.66 | 3.58 | 5.2 | 2.28 | 6.24 | 10.8 | 9.78 | 9.93 | 11.1 | 3.45 | 6.25 | 1.46 | 1.64 | 5.02 | 5.59 | 1.83 | 7.12 | 3.51 | 4.83 |
| ATATGTAGGTCACATCCGGGTCATTCAGGCTATG | 4.9 | 5.58 | 3.31 | 4.45 | 1.88 | 5.8 | 9.18 | 7.48 | 5.41 | 7.3 | 8.71 | 8.92 | 2.83 | 2.12 | 3.45 | 5.25 | 2.96 | 5.31 | 0.84 | 4.34 |
| CCAGACAGGTGACAAGGTAACTCAGCCTCGATTA | 0.0849 | 0.145 | -0.212 | -0.039 | -0.466 | 0.6 | 0.825 | 0.508 | -0.365 | 0.0365 | 1.41 | 1.61 | -0.344 | -0.0688 | 0.918 | -0.151 | -0.207 | 0.278 | 0.367 | 0.783 |
| TCACCAAGGTGAAGGTCGTTGATCCCTCTGTAGA | 2.28 | 2.24 | -0.136 | 1.8 | -0.731 | 2.71 | 2.23 | 3.66 | 2.84 | 3.37 | 2.46 | 2.65 | 0.477 | 0.105 | -0.15 | 1.61 | 0.00737 | 1.94 | -1.46 | 2.27 |
| TCTTGTAGATCAATAGAGGTTAAGAACGTGCGCT | 0.948 | 2.59 | 0.355 | 1.46 | -0.115 | 1.92 | 0.397 | 1.66 | 2.84 | 2.58 | 1.69 | 1.17 | 0.658 | 1.03 | 0.496 | 1.51 | 0.111 | 1.83 | 0.544 | 0.956 |
| ATCGAAAGGTCGTGATGTGAGTATACAGAAAGGC | 4.54 | 3.48 | 0.378 | 3.08 | 0.626 | 4.67 | 3.21 | 3.2 | 1.34 | 2.34 | -0.177 | 1.63 | 1.58 | 1.08 | 1.07 | 2.71 | 0.368 | 3.38 | 0.598 | 3.68 |
| CCGACTGGGGCAAAAGTTACCATACTCAGTACGA | -0.402 | -0.339 | -0.126 | -0.0156 | -0.764 | 2.49 | 5.28 | 6.09 | 4.45 | 6.52 | 4.08 | 3.59 | -0.127 | -0.288 | 0.506 | -0.414 | -0.137 | -0.0334 | -0.135 | 0.202 |
| GGTACAGGGTCAGCTAGAGGCCAGAGTATGGAAA | 4.99 | 2.87 | -0.106 | 2.67 | -0.0836 | 4.62 | 4.12 | 3.78 | 0.502 | 2.27 | 0.482 | 2.29 | 0.521 | -0.216 | 2.93 | 3.37 | 0.15 | 4.88 | 0.0993 | 4.22 |
| AGTCAGAGTTCACTAGGTAACGTAAGATTCAGCT | 4.41 | 4.52 | 2.25 | 2.64 | 0.624 | 4.54 | 5.57 | 5.35 | 2.12 | 4.4 | 2.59 | 4.05 | 1.02 | 0.611 | 2.37 | 4.41 | 3.8 | 2.72 | 0.385 | 3.97 |
